Assay outcomes from PubChem.
Only some compounds are listed: those with a hit (about 21% of all), similar ones and a draw of the others.
Pf growth 96h = P. falciparum growth inhibition at 96 hours | Potency, µM (top dose mostly 28.7 µM), hits mostly inhibitors | 320,000 tested, 6.9% active | P. falciparum luciferase reporter growth, 96 h; active means well fitted inhibition curve with a large enough effect; inconclusive means small, poorly fitted or top-dose-only effect, or another doubt; inactive means no such curve, though single readings can be large or run the other way
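Cell-based qHTS: luciferase-tagged P. falciparum in erythrocytes (2% hematocrit, 0.05% parasitemia final) incubated with compounds for 96 hours, 37 C, 5% CO2; luciferase detection reagent then added and luminescence measured.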
Pf growth 48h = P. falciparum growth inhibition at 48 hours (one generation) | P. falciparum luciferase growth in erythrocytes, 48 h | Potency, µM (highest dose often 28.7 µM), actives largely listed as inhibitors | 310,000 tested, 5.9% active | AID 504832; active means well fitted inhibition curve with a large enough effect; inconclusive means small, poorly fitted or top-dose-only effect, or another doubt; inactive means no such curve, though single readings can be large or run the other way
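Growth was read as firefly luciferase luminescence after a 48 h, 37 C, 5% CO2 exposure of compounds to reporter-bearing P. falciparum cultures (0.1% parasitemia, 2% hematocrit final) in Albumax-supplemented RPMI 1640.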
Cycloheximide cs = counter-screen for Shiga toxin inhibitors: cycloheximide protein synthesis inhibition | cell reporter, cycloheximide protein synthesis inhibition counterscreen | max response, % | 300,000 tested, 12% active | AID 2314; in the data active means max response mostly above about 13%, no sharp cut-off; inactive means mostly below about 14%; further: read at 38.3 µM for the half of the compounds with a filed dose
SARS PLP yeast = blocks SARS-CoV papain-like protease in a yeast assay; AID 485353; Potency, µM (highest dose often 32.9 µM), most hits filed as activators; S. cerevisiae expressing SARS-CoV PLpro, growth rescue; 330,000 tested, 0.19% active; further: nearly all actives have a fitted effect of over 55% in size
Shiga toxin inh = blocks Shiga toxin action in Vero cells | inhibition, % at 38.7 µM | Vero cells, Shiga toxin protein synthesis inhibition reporter | AID 2315 | 290,000 tested, 9.2% active; in the data active means inhibition mostly above about 28%, no sharp cut-off; inactive means mostly below about 43%
NS1 function inh = blocks influenza NS1 protein function; Potency, µM (top dose mostly 46.1 µM); 270,000 tested, 0.4% active; AID 2326; further: actives are rising curves; nearly all actives have a fitted effect of over 50% in size
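S. cerevisiae expressing influenza A NS1, grown in glucose, washed, then diluted 1:100 into pH 6.0 -URA galactose medium with 23 nl compound. Growth recovery read as OD600; NS1-free strain serves as control.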
Numbers stand for hits; i = inactive; ? = inconclusive; nt = no result given; + = active, no number; [ ] = another dose, or the depositor's remark. Unless noted, the call rests on the fitted dose curve.

SMILES	Pf growth 96h	Pf growth 48h	Cycloheximide cs	SARS PLP yeast	Shiga toxin inh	NS1 function inh
NC(=O)c1ccc(NC(=O)CSc2nncn2-c2ccccc2)cc1	i	i	i	i	i	i
O=C(N[C@H]1C/C=C\C[C@@H](CC(=O)N(CCO)Cc2ccccc2)C(=O)NC[C@H](c2ccccc2)OC1=O)OCC1c2ccccc2-c2ccccc21	nt	nt	nt	i	nt	nt
CC(C(=O)N1CCCC1)N1CCN(S(=O)(=O)c2ccc(C(C)(C)C)cc2)CC1 (stereo not drawn)	0.465µM	0.828µM	nt	i	nt	nt
CC1Oc2ccccc2OC1C(=O)Nc1nccs1 (stereo not drawn)	i	i	18	i	i	i
CCOc1ccccc1C(=O)Nc1cccc2cccnc12	?	?	20.3	i	19.0	i
Cc1ccc(S(=O)(=O)N2CCc3ccccc3C2)cc1C	i	i	i	i	i	i
Cc1cccc(N/C(=N/S(=O)(=O)c2ccccc2)c2ccccc2)n1	i	i	15.0	i	i	i
COc1cc(/C=C2\CCc3c2nc2ccccc2c3C(=O)O)cc(OC)c1OC	i	i	i	i	i	i
Cc1ccc(NC(=O)CSc2ccccc2NC(=O)c2ccccc2Cl)cc1Cl	i	?	18	i	i	i
Cn1c(CC(=O)Nc2ccc(F)cc2)nnc1SCC(=O)Nc1nncs1	i	?	i	i	i	i
O=C(NCc1ccccn1)[C@@H]1C[C@H]1[C@@H](NP(=O)(c1ccccc1)c1ccccc1)c1ccccc1	?	i	i	i	i	i
COc1ccc(Cl)cc1C(=O)n1nc(C)cc1C	i	i	i	nt	i	i
CC1(C)C/C(=N\NC(=S)Nc2ccccc2F)c2cc(O)ccc2O1	10µM	13µM	i	i	i	nt
COc1ccc(CCNC(=O)CSc2nc3ccccc3o2)cc1	i	nt	i	i	i	i
C=CCNC(=S)N1CCN(c2ncc(C(F)(F)F)cc2Cl)CC1	?	i	i	i	i	i
O=C1CCCC(O)=C1C=Nc1cccc(C(F)(F)F)c1	i[5.75 µM]	i	i	i	i	nt
Cc1cccc(NS(=O)(=O)c2ccc(C(=O)NCC3(N4CCCCC4)CCCCC3)cc2)c1C	i	2.62µM	nt	nt	nt	nt
CCN(c1ccccc1)S(=O)(=O)c1ccc(OC)c(NC(=O)Cc2ccc(F)cc2)c1	10µM	?	nt	i	nt	nt
O=C(Nc1ccnn1C1CCN(C(=O)Cc2cccc(Cl)c2)CC1)C1CC1	13µM	i	i	i	i	i
COc1ccc(C(=O)/C=C/Nc2ccccn2)c(OC)c1	i	i	52	i	57	i
CCOc1cc(/C=N/O)ccc1OCc1ccc(F)cc1	3.7µM	i	i	i	65	i
CC(=O)NC(CC(=O)OCC(=O)c1ccc(NC(=O)CC(C)C)cc1)c1ccccc1 (stereo not drawn)	i	?	nt	i	nt	nt
Nc1ccc2nn(-c3cc([N+](=O)[O-])ccc3O)nc2c1	i	i	i	i	i	i
Cc1cc(O)c(C(C)C)cc1Cl	15µM	?	i	nt	i	nt
O=C(CN1CCCC1)NCc1ccccc1	13µM	i	i	i	i	i
SMILES	Pf growth 96h	Pf growth 48h	Cycloheximide cs	SARS PLP yeast	Shiga toxin inh	NS1 function inh
Cc1ccc(CNC(=O)/C=C/c2ccccc2Cl)cc1	?	i	i	?	i	i
CC(C)(C)Nc1nc(NC(C)(C)C)nc(-n2ccnc2)n1	?	1.31µM	i	i	i	i
c1ccc2oc(-c3csc(NCC4CCCO4)n3)cc2c1 (stereo not drawn)	i	i	30.0	i	74.0	nt
CC(C)c1onc(C(=O)N(C)C2CCCCC2)c1[N+](=O)[O-]	i	?	26	i	i	nt
O=C(Nc1ccccc1Cl)C1CCN(S(=O)(=O)c2cccc3nonc23)CC1	?	i	i	i	i	i
COC(=O)c1ccc(COc2ccc(C=O)cc2)o1	i	i	i	i	i	i
CCCOc1ccc(C(=O)Nc2ccc(Cl)cn2)cc1	i	nt	30	i	77	i
Cc1nn(-c2ccccc2)c(Cl)c1/C=N/NC(=O)c1ccn[nH]1	i	i	21.2	i	i	i
O=C(c1ccsc1)N1CCCC(Nc2cccc(F)c2)C1 (stereo not drawn)	i	i	i	i	i	i
OCCN1CCN(CC(O)COc2ccc(C34CC5CC(CC(C5)C3)C4)cc2)CC1 (stereo not drawn)	12µM	?	i	i	i	i
CCc1nn(C(C)C(=O)N2CCN(c3ccc(OC)cc3)CC2)c(=O)c2cc3occc3n12 (stereo not drawn)	?	i	i	i	i	i
Cc1ccccc1S(=O)(=O)Cc1ccc(C(=O)N(C)C2CCCCC2)o1	?	i	i	i	i	i
CCOC(=O)c1sc(SC)nc1N	i	i	16.3	i	i	nt
COc1ccc(C(=O)N/C(=C\c2cn(C)c3ccccc23)C(=O)NCCN2CCOCC2)cc1OC	i	i	i	i	i	i
O=C(NCc1cccs1)C1CCC(=O)N1C1CCCCC1 (stereo not drawn)	?	i	i	i	i	i
O=C(Nc1ccccc1)Nc1cccc(C(F)(F)F)c1	i	?	30	i	80	nt
N#Cc1cccc(NC(=O)CNc2cccc(S(=O)(=O)N3CCCCC3)c2)c1	?	15µM	nt	i	nt	nt
CC1(C)Cc2c(cnn2-c2cccc(F)c2)C(NC(=O)CN2CCCC2=O)C1 (stereo not drawn)	?	i	11.2	i	11.2	i
COc1cccc(NC(=O)C(C)OC(=O)c2n[nH]c3ccccc23)c1 (stereo not drawn)	i	?	nt	i	nt	nt
CN(C(=O)c1ccc2nc(N)sc2c1)c1ccccc1	i	i	i	i	i	i
Cc1ccnc(SCCn2c(N3CCN(c4ccccc4)CC3)nc3c2c(=O)[nH]c(=O)n3C)n1	4.7µM	nt	i	i	i	i
Cc1ccc(C(=O)N(CC(=O)NC2CCCC2)Cc2cccs2)s1	1.47µM	i	i	i	i	i
CN1CCc2c(sc3nc(SCC(N)=O)n(-c4ccc(Cl)cc4)c(=O)c23)C1	?	i[0.00184 µM]	i	i	i	i
Cc1ccc2[nH]c(-c3ccc(F)cc3F)cc(=O)c2c1	nt	nt	32	nt	+	nt
O=C(NCCCc1ccccc1)c1ccncc1	nt	i	i	i	i	i
SMILES	Pf growth 96h	Pf growth 48h	Cycloheximide cs	SARS PLP yeast	Shiga toxin inh	NS1 function inh
CCOc1ccc(S(=O)(=O)N2CCCCC2)cc1NC(=O)C1COc2ccccc2O1 (stereo not drawn)	?	6.6µM	nt	i	nt	nt
Fc1cccc(F)c1CSc1nc2ccccc2[nH]1	nt	i	36.5	i	110.8	i
Cc1cccc(C2=NN(c3ccc(Br)cc3)[C@@H](C(=O)N3CCOC3=O)[C@@H]2c2ccc(F)cc2)c1	?	?	i	i	i	?
Cc1ccc(NC(=O)COc2ccc(Br)cc2CO)cc1S(=O)(=O)N1CCOCC1	nt	nt	nt	i	nt	nt
Nc1nc(NCCc2ccccc2)nc(NCc2ccccc2)c1[N+](=O)[O-]	?	9.3µM	i	i	i	i
COCCCN(C(=O)c1cc(Cl)nc2ccccc12)c1c(N)n(Cc2ccccc2)c(=O)[nH]c1=O	i	i	nt	i	nt	nt
COc1ccc(CN([C@H](C)CO)S(=O)(=O)N(Cc2ccccc2)[C@H](CO)C(C)C)cc1	?	?	nt	i	nt	nt
